Sfp PPTase inh – qHTS Assay for Inhibitors of Bacillus subtilis Sfp phosphopantetheinyl transferase (PPTase) | 4'-phosphopantetheinyl transferase ffp (Bacillus subtilis), Q9F4F7 | Biochemical Sfp PPTase activity, qHTS | Potency, µM, for inactives: largest response in the series, negative = inhibition, usual class: inhibitors | 310,000 tested, 3.5% active;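 also: the enzyme is Sfp with the accession as filed and its product quenches rhodamine fluorescence; 0% = enzyme reaction without inhibitor and -100% = no enzyme wells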
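Buffer: 50 mM Hepes-Na pH 7.6, 10 mM MgCl2, 0.01% Nonidet P-40, 0.01% BSA. Enzyme 15 nM, pre-exposed to compound 15 min; substrates then added and fluorescence change tracked over 30 min.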
BAZ2B block – qHTS Assay for Inhibitors of BAZ2B. Potency, µM (doses to about 114 µM), for inactives: at the top dose activity change, negative = inhibition, actives largely listed as inhibitors. 360,000 tested, 4.4% active. AlphaScreen BAZ2B-H3K14Ac peptide displacement; also: % is scaled to controls: 0 for no effect and ±100 for the full control effect; nearly all actives have a fitted effect of over 60% in size
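AlphaScreen displacement: compounds (up to 110uM) incubated 30 min at room temperature with a preformed 50 nM BAZ2B/50 nM biotinylated H3K14Ac peptide complex in PBS pH 7.4 with Tween-20. Donor and acceptor beads at 10 ug/mL final added, 20 min light-protected before reading.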
G9a block – qHTS Assay for Inhibitors of Histone Lysine Methyltransferase G9a; Histone-lysine N-methyltransferase EHMT2 (Homo sapiens), Q96KQ7; G9a H3K9 monomethylation, AlphaScreen, 2 h; Potency, µM (top dose mostly 102 µM), for the others: top-dose activity, negative = inhibition, most hits filed as inhibitors; 350,000 tested, 8.8% active; AID 504332, 2011; also: % is scaled to controls: 0 for no effect and ±100 for the full control effect; nearly all actives have a fitted effect of over 75% in size
Target sequence (Q96KQ7 913-1193 limits assumed): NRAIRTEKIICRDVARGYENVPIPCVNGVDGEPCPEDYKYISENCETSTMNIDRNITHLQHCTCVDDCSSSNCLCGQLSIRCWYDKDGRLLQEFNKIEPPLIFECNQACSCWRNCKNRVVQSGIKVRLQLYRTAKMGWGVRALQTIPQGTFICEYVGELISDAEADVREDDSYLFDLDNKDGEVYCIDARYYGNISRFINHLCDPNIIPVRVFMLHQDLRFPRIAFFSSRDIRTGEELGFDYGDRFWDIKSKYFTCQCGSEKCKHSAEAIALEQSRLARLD
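Compounds were preincubated with 20 nM G9a for 15 min, after which biotinylated H3K9 peptide (500 nM) and SAM (20 uM) started a 2 h room-temperature reaction. Monomethylated product was quantified by antibody-based AlphaScreen chemiluminescence.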
HP1b binding inh – HTS for Inhibitors of HP1-beta Chromodomain Interactions with Methylated Histone Tails; AlphaScreen HP1-beta / biotin-H3K9me3 peptide binding; 390,000 tested, 0.56% active; Potency, µM (doses to about 114 µM), without a hit: at the top dose activity change, negative = inhibition, actives largely listed as inhibitors; Chromobox protein homolog 1 (Homo sapiens), P83916; also: nearly all actives have a fitted effect of over 70% in size
Target sequence (P83916 whole entry, looked up): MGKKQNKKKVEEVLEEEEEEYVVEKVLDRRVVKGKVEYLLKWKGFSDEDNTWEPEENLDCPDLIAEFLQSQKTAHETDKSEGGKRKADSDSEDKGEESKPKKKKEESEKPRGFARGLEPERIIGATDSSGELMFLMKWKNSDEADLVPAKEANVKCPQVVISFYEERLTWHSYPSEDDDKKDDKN
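Compound inhibition of the preformed complex between 50 nM HP1-beta and 50 nM biotinylated H3K9me3 peptide was read by AlphaScreen. Buffer was PBS pH 7.4 with 0.01% Tween-20. Incubations ran 30 min at room temperature, with 10 ug/mL donor/acceptor beads.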
JMJD2A Tudor – qHTS Assay for Inhibitors of JMJD2A-Tudor Domain. AlphaScreen JMJD2A-Tudor / H3K4me3 peptide binding. 390,000 tested, 4.4% active. Potency, µM (titrated, usually from 114 µM), for the others: top-dose activity change, negative = inhibition, actives largely listed as inhibitors; also: % is scaled to controls: 0 for no effect and ±100 for the full control effect; nearly all actives have a fitted effect of over 50% in size
ALOX12 inh – Primary qHTS assay for inhibitors of human arachidonate 12S-lipoxygenase (ALOX12): Round 2 | Polyunsaturated fatty acid lipoxygenase ALOX12 (Homo sapiens), P18054 | purified 12hLO, xylenol orange hydroperoxide absorbance | Potency, µM (doses to about 108 µM), without a hit: top-dose activity change, negative = inhibition, most hits filed as inhibitors | 580,000 tested, 1.1% active | AID 1671190, 2021; also: % is scaled to controls: 0 for no effect and ±100 for the full control effect
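Hydroperoxide product was detected by ferrous iron/xylenol orange as the 573 to 405 nm absorbance ratio. Arachidonic acid at 40 uM (final) was turned over for 30 min at room temperature by 150 nM human 12hLO, pH 7.0 Hepes buffer, after 15 min compound preincubation.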
The depositor's hits bear a star; u = inconclusive; x = no result shown; [ ] = another dose, or the depositor's remark. The list is not random: actives were taken first. Their share in the collection is about 8.7%. Calls follow the shape of the dose curve; as a rule, active = well fitted curve in the direction sought with a large enough effect; inconclusive = small, poorly fitted or top-dose-only effect, or another doubt; inactive = no such curve, though single readings can be large; an effect the other way counts as inactive or inconclusive. Potency is read from the fitted curve at half-maximal effect.

SMILES	Sfp PPTase inh	BAZ2B block	G9a block	HP1b binding inh	JMJD2A Tudor	ALOX12 inh
Cc1ccc(S(=O)(=O)N(C)/N=C/C=C/c2ccccc2)cc1	2.5%	-4.1%	35.5µM*	19.7%	-26.0%	-10.4%
CC1(C)OC(c2ccccc2)=C/C(=C/C=N/NC(=O)c2ccncc2)O1	-3.9%	-33.9%	40.0%[12.7 µM]	2.9%	u	1.0%
COc1ccccc1NC(=O)CSc1cn[nH]n1	x	x	x	x	x	-12.6%
CSC1=C(C#N)C(c2ccccc2Cl)C(C(=O)c2cccs2)C(O)(C(F)(F)F)N1 (stereo unspecified)	23.5%	-4.8%	u	17.5%	-26.5%	-19.7%
O=C1N[C@@H](Cc2c[nH]c3ccccc23)C(=O)N[C@H]1Cc1c[nH]c2ccccc12	-1.1%	x	x	x	x	u
CN(C(=O)CCn1cnc2c1c(=O)n(C)c(=O)n2C)C1CCCC1	x	x	x	x	x	-4.4%
Cc1cc2c(cc3c(SCc4cccc(F)c4)nnc(C)n32)o1	x	u	u	13.3%	-32.6%	-23.8%
COC(=O)c1ccc(OCC(=O)NCC(F)(F)F)cc1	x	x	x	x	x	13.8%
C1CC(OCC2CC2)CN1 (stereo unspecified)	x	x	x	x	x	26.7%
CC1CCCCC1NC(=O)c1ccc(S(=O)(=O)NNC(=O)c2ccncc2)cc1 (stereo unspecified)	u	89.1µM*	x	26.8%	3.55µM*	-7.5%
CN(C)CCCNc1oc(-c2cccs2)nc1C#N	x	x	x	x	x	67.3%
Cc1cc(F)ccc1OC1CN(Cc2ccc(C(F)(F)F)cc2)C1	x	x	x	x	x	35.9%[176 µM]
CNC(=S)N(Cc1ccco1)Cc1cc2cc3c(cc2[nH]c1=O)OCCO3	28.2µM*	-25.8%	79.4µM*	-10.3%	-27.7%	-17.0%
CCCNC(=O)CN1CCN(Cc2cccc3cccnc23)CC1	x	x	x	x	x	7.8%
Cc1ccccc1N=Nc1c(C)[nH]n(-c2ccccc2)c1=O	20.4%	u	2.24µM*	35.5µM*	u	x
CCOc1ccccc1NC(=O)C(C)Sc1nc(-c2ccccc2)c(C#N)c(=O)[nH]1 (stereo unspecified)	x	-23.9%	-23.1%[59 µM]	11.8%	-27.5%	u
Cc1cccc(OCc2nnc(SCC(=O)Nc3nccs3)o2)c1	30.4%	79.4µM*	7.0%	44.5%	-32.2%	481.6%
CC(C)(C)c1ccc(-c2nc(SCC(=O)Nc3ccc(Cl)cc3)[nH]c(=O)c2C#N)cc1	x	79.4µM*	-16.1%[59 µM]	23.7%	-32.1%	u
O=C(COC(=O)CSc1ccc([N+](=O)[O-])cc1)NC1CCCCCCC1	x	-7.8%	44.7µM*	u	u	u
CCc1noc(C)c1C(=O)Nc1cccc(S(=O)(=O)N2CCCCCC2)c1	x	5.3%	8.91µM*	21.5%	-8.8%	-44.9%
COc1cnc(-c2ccccn2)nc1N(C)c1ccccc1	50.1µM*	20µM*	u	2.4%	25.1µM*	-6.2%
O=C(O)c1ccc(/C=C2/SC(=S)N(Cc3ccccc3)C2=O)cc1	-2.1%	u	u	1.7%	u	0.0%
Cc1ccccc1-c1nc(S(=O)(=O)c2ccc(Br)cc2)c(NCc2cccnc2)o1	-6.8%	-11.8%	-47.7%	11.8%	-32.5%	25.5%
CCCNC(=O)C1CCCN(Cc2cccc(C(F)(F)F)c2)C1 (stereo unspecified)	x	x	x	x	x	7.6%
NC(=O)CC(NC(=O)c1cccc(Br)c1)c1ccc(N2CCN(c3ccc(F)cc3)CC2)c([N+](=O)[O-])c1 (stereo unspecified)	10.7%	u	44.7µM*	-9.6%	u	-5.6%
SMILES	Sfp PPTase inh	BAZ2B block	G9a block	HP1b binding inh	JMJD2A Tudor	ALOX12 inh
CCOC(=O)C1CCCN(Cc2ccc(OCc3ccccc3)c(OC)c2)C1 (stereo unspecified)	u	50.1µM*	-5.8%[0.501 µM]	1.0%	u	0.562µM*
C=CCC1(O)CC(c2ccco2)NC(c2ccco2)C1CCC (stereo unspecified)	-10.3%	50.1µM*	31.6µM*	u	4.47µM*	u
COc1ccc(Nc2cc(C)nc3c(OC)cccc23)cc1	x	x	x	x	x	-19.5%
CC(Sc1nc2ccccc2o1)C(=O)O (stereo unspecified)	12.7%	-7.1%	50.1µM*	37.4%	0.7%	0.0%
Cc1ccc(/C=C/C(=O)Nc2cc(=O)n(C)c(=O)n2C)o1	-81.2%	-5.3%	3.98µM*	-29.5%	u	-19.7%
Cc1ccc(S(=O)(=O)Nc2c(C(=O)O)[nH]c3ccccc23)c(C)c1	17.9%	u	u	u	56.2µM*	28.5%
CCN(C(=O)COC(=O)/C=C/c1ccc(C)o1)c1c(N)n(Cc2ccccc2)c(=O)[nH]c1=O	x	-0.3%	11.2µM*	u	79.4µM*	u
Cc1cccc(NC(=O)CSCC(=O)Nc2ccccc2N2CCCCC2)c1	x	-2.8%	-28.1%[59 µM]	10.2%	8.2%	-14.1%
COc1ccc(CNCc2ccc(OC)c3ccccc23)cc1	3.2%	u	-18.2%	-17.5%	u	u
Cc1occc1-c1n[nH]c(=S)n1CC(C)C	-8.4%	7.7%	4.47µM*	-8.1%	5.01µM*	u
CC(C)(Oc1ccc(Cl)cc1)C(=O)N1CCN(c2ncccn2)CC1	x	x	x	x	x	3.6%
O=C(Nc1ccc2oc(-c3ccncc3)nc2c1)c1cccs1	-20.9%	56.2µM*	-26.0%[12.7 µM]	49.3%	-32.5%	-29.1%
CCOc1cccc(C(=O)NC(=S)Nc2cccnc2)c1	44.7µM*	-33.1%	10µM*	7.3%	u	-21.9%
COc1ccc(NC(=O)c2ccc3c(c2)OCC(=O)N(C)C3)c(F)c1	x	x	x	x	x	-2.3%[176 µM]
NS(=O)(=O)c1cc(C(=O)NC2CCSc3ccccc32)ccc1Cl (stereo unspecified)	11.1%	u	1.58µM*	2.24µM*	0.794µM*	u
CNC(=S)NNC(=O)c1sccc1OCc1ccc(Cl)cc1Cl	2.2%	1.4%	22.3%	37.6%	1.5%	10.0%

High-throughput results deposited in PubChem by National Center for Advancing Translational Sciences (NCATS).
